Measurements from PubChem BioAssay AID1159580 (chemical genetic matrix, 2015).
Hit rate of the full screen: of about 5,500 compounds, about 2,000 (36%) were called active. About 18% were inconclusive and are not listed. Cut-off read from the data, not from the text of the source: active = normalized growth mostly below about 0.91 (no sharp cut-off); inconclusive = no clear call, values can overlap the other calls; inactive = mostly above about 0.92. This is one part of the list.

Assay: chemical genetic growth profiling, strain panel (AID 1159580);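 note: tested at 20 µM; growth read once vehicle control cultures reached saturation at 30 °C; 1 = growth at the plate median or of vehicle wells; lower values mean less growth of the strain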
Conditions: S. cerevisiae deletion strains, growth OD
[1] = locus YAR019C, strain CDC15, hits give low values
[2] = locus YBL105C, strain PKC1, hits give low values
[3] = locus YBR135W, strain CKS1, hits give low values
[4] = locus YBR136W, strain MEC1, hits give low values
[5] = locus YBR160W, strain CDC28, hits give low values
[6] = locus YDL017W, strain CDC7, hits give low values
[7] = locus YDL028C, strain MPS1, hits give low values
[8] = locus YDL101C, strain DUN1, hits give low values
[9] = locus YDL108W, strain KIN28, hits give low values
[10] = locus YDL132W, strain cdc53, hits give low values
[11] = locus YDL214C, strain PRR2, hits give low values
[12] = locus YDR052C, strain DBF4, hits give low values
[13] = locus YDR054C, strain cdc34, hits give low values
[14] = locus YDR226W, strain ADK1, hits give low values
[15] = locus YDR477W, strain SNF1, hits give low values
[16] = locus YER123W, strain YCK3, hits give low values
[17] = locus YER133W, strain GLC7, hits give low values
[18] = locus YFL009W, strain cdc4, hits give low values
[19] = locus YFL029C, strain CAK1, hits give low values
[20] = locus YFR003C, strain YPI1, hits give low values
[21] = locus YFR019W, strain FAB1, hits give low values
[22] = locus YFR028C, strain CDC14, hits give low values
[23] = locus YGR040W, strain KSS1, hits give low values
[24] = locus YGR052W, strain FMP48, hits give low values
[25] = locus YGR092W, strain DBF2, hits give low values
[26] = locus YHR030C, strain SLT2, hits give low values
[27] = locus YHR079C, strain IRE1, hits give low values
[28] = locus YHR082C, strain KSP1, hits give low values
[29] = locus YHR205W, strain SCH9, hits give low values
[30] = locus YIL147C, strain SLN1, hits give low values
[31] = locus YJL095W, strain BCK1, hits give low values
[32] = locus YJL128C, strain PBS2, hits give low values
[33] = locus YJL157C, strain FAR1, hits give low values
[34] = locus YJR016C, strain ILV3, hits give low values
[35] = locus YJR066W, strain TOR1 (second series), hits give low values
[36] = locus YJR066W, strain TOR1, hits give low values
[37] = locus YKL048C, strain ELM1, hits give low values
[38] = locus YKL101W, strain HSL1, hits give low values
[39] = locus YKL193C, strain SDS22, hits give low values
[40] = locus YKL203C, strain TOR2, hits give low values
[41] = locus YLR113W, strain HOG1, hits give low values
[42] = locus YLR133W, strain CKI1, hits give low values
[43] = locus YLR403W, strain SFP1, hits give low values
[44] = locus YML070W, strain DAK1, hits give low values
[45] = locus YMR001C, strain CDC5, hits give low values
[46] = locus YMR205C, strain PFK2 (second series), hits give low values
[47] = locus YMR277W, strain FCP1, hits give low values
[48] = locus YNL006W, strain LST8, hits give low values
[49] = locus YNL020C, strain ARK1, hits give low values
[50] = locus YNL161W, strain CBK1, hits give low values
[51] = locus YNL183C, strain NPR1, hits give low values
[52] = locus YNL207W, strain RIO2, hits give low values
[53] = locus YNL222W, strain SSU72, hits give low values
[54] = locus YNL307C, strain MCK1 (second series), hits give low values
[55] = locus YOL078W, strain AVO1, hits give low values
[56] = locus YOL136C, strain PFK27, hits give low values
[57] = locus YOR061W, strain CKA2, hits give low values
[58] = locus YOR119C, strain RIO1, hits give low values
[59] = locus YOR231W, strain MKK1, hits give low values
[60] = locus YOR329C, strain SCD5, hits give low values
[61] = locus YPL031C, strain PHO85, hits give low values
[62] = locus YPL153C, strain RAD53, hits give low values
[63] = locus YPL204W, strain HRR25, hits give low values
[64] = locus YPL209C, strain IPL1, hits give low values
[65] = locus YPL256C, strain CLN2, hits give low values
[66] = locus YPR025C, strain CCL1, hits give low values
[67] = locus YPR106W, strain ISR1, hits give low values
[68] = locus YPR111W, strain DBF20, hits give low values
[69] = strain NNK1, hits give low values
[70] = strain TSCII, hits give low values

Measured: normalized growth

O=C1OC(c2ccccc2)=C/C1=C/c1ccccc1
active: [11] 0.604 | [15] 0.635 | [23] 0.674 | [24] 0.353 | [26] 0.506 | [28] 0.522 | [29] 0.514 | [36] 0.461 | [40] 0.614 | [41] 0.714 | [43] 0.611 | [51] 0.188 | [58] 0.519 | [65] 0.793
inactive: [1] 0.952 | [2] 0.953 | [3] 0.942 | [4] 0.953 | [5] 0.943 | [6] 0.95 | [7] 0.923 | [8] 0.966 | [9] 0.925 | [10] 0.96 | [12] 0.969 | [13] 0.962 | [14] 0.944 | [16] 0.869 | [17] 0.725 | [18] 0.961 | [19] 0.925 | [20] 0.956 | [21] 0.946 | [22] 0.948 | [25] 0.855 | [27] 0.934 | [30] 0.955 | [31] 0.669 | [32] 1 | [33] 0.761 | [34] 0.954 | [35] 0.861 | [37] 0.889 | [38] 0.797 | [39] 0.948 | [42] 0.843 | [44] 0.892 | [45] 0.951 | [46] 0.843 | [47] 0.918 | [48] 0.956 | [49] 0.9 | [50] 0.945 | [52] 0.951 | [53] 0.932 | [54] 0.95 | [55] 0.954 | [56] 0.914 | [57] 0.844 | [59] 0.943 | [60] 0.961 | [61] 0.758 | [62] 0.798 | [63] 0.839 | [64] 0.947 | [66] 0.945 | [67] 0.981 | [68] 0.964 | [69] 0.949 | [70] 0.93

NC(=O)c1ccc(OCC(O)CN2CC=C(c3ccc(F)cc3)CC2)cc1 (stereo not given)
inactive: locus YAL040C, strain CLN3, hits give low values 1.06 | locus YCL061C, strain MRC1 (second series), hits give low values 0.982 | locus YDR150W, strain NUM1, hits give low values 1.01 | locus YDR363W, strain ESC2, hits give low values 0.964 | locus YER002W, strain NOP16, hits give low values 1.01 | locus YMR263W, strain SAP30, hits give low values 0.98 | locus YMR307W, strain GAS1, hits give low values 0.998 | locus YNL128W, strain TEP1, hits give low values 1.01 | locus YNL175C, strain NOP13, hits give low values 1.03 | locus YNL197C, strain WHI3, hits give low values 1 | locus YNL224C, strain SQS1, hits give low values 1.01 | locus YNL322C, strain KRE1, hits give low values 0.962 | locus YOR083W, strain WHI5 (second series), hits give low values 1 | locus YPL055C, strain LGE1, hits give low values 0.98

COc1ccc(N=C2SCC(c3ccc(C)cc3)=NN2CCO)cc1
inactive: [1] 0.975 | [2] 0.985 | [3] 0.979 | [4] 0.972 | [5] 0.982 | [6] 0.982 | [7] 0.971 | [8] 0.982 | [9] 0.981 | [10] 0.98 | [11] 0.975 | [12] 0.988 | [13] 0.979 | [14] 0.981 | [15] 0.958 | [16] 0.943 | [17] 0.971 | [18] 0.972 | [19] 0.964 | [20] 0.98 | [21] 0.985 | [22] 0.972 | [23] 0.961 | [24] 1.01 | [25] 0.947 | [26] 0.95 | [27] 0.968 | [28] 0.991 | [29] 0.987 | [30] 0.977 | [31] 0.973 | [32] 0.955 | [33] 0.979 | [34] 0.979 | [35] 0.925 | [36] 0.962 | [37] 0.997 | locus YKL067W, strain YNK1, hits give low values 0.971 | [38] 0.976 | [39] 0.975 | [40] 1.02 | [41] 0.915 | [42] 0.976 | [43] 0.976 | [44] 0.956 | [45] 0.984 | [46] 0.971 | [47] 0.978 | [48] 0.986 | [49] 0.983 | [50] 0.978 | [51] 0.941 | [52] 0.978 | [53] 0.972 | [54] 0.98 | [55] 0.977 | [56] 0.96 | [57] 0.983 | [58] 0.999 | [59] 0.963 | [60] 0.983 | [61] 0.969 | [62] 0.97 | [63] 0.961 | [64] 0.977 | [65] 0.946 | [66] 0.985 | [67] 0.979 | [68] 0.968 | [69] 0.983 | [70] 0.982
